From ChEMBL document CHEMBL1961873, “Compounds: GSK PKIS; Assays: Nanosyn kinase panel” (2012)

How the values were obtained:
[1] = target: Rho-associated protein kinase 1 (Homo sapiens) (UniProt Q13464); conditions: at 1 µM;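 further: reported values are mean percent inhibition of ROCK1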
[2] = target: Rho-associated protein kinase 2 (Homo sapiens) (UniProt O75116); conditions: at 0.1 µM
[3] = target: Rho-associated protein kinase 2 (Homo sapiens) (UniProt O75116); conditions: at 1 µM
[4] = target: Ribosomal protein S6 kinase alpha-1 (Homo sapiens) (UniProt Q15418); conditions: at 0.1 µM
[5] = target: Ribosomal protein S6 kinase alpha-1 (Homo sapiens) (UniProt Q15418); conditions: at 1 µM
[6] = target: Ribosomal protein S6 kinase alpha-3 (Homo sapiens) (UniProt P51812); conditions: at 0.1 µM
[7] = target: Ribosomal protein S6 kinase alpha-3 (Homo sapiens) (UniProt P51812); conditions: at 1 µM
[8] = target: Ribosomal protein S6 kinase alpha-2 (Homo sapiens) (UniProt Q15349); conditions: at 0.1 µM
[9] = target: Ribosomal protein S6 kinase alpha-2 (Homo sapiens) (UniProt Q15349); conditions: at 1 µM
[10] = target: Ribosomal protein S6 kinase alpha-6 (Homo sapiens) (UniProt Q9UK32); conditions: at 0.1 µM;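 further: reported value is the mean inhibition of RSK4, from the GSK PKIS kinase inhibitor screen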
Ribosomal protein S6 kinase alpha-6 (Homo sapiens), sequence (Q9UK32 whole entry): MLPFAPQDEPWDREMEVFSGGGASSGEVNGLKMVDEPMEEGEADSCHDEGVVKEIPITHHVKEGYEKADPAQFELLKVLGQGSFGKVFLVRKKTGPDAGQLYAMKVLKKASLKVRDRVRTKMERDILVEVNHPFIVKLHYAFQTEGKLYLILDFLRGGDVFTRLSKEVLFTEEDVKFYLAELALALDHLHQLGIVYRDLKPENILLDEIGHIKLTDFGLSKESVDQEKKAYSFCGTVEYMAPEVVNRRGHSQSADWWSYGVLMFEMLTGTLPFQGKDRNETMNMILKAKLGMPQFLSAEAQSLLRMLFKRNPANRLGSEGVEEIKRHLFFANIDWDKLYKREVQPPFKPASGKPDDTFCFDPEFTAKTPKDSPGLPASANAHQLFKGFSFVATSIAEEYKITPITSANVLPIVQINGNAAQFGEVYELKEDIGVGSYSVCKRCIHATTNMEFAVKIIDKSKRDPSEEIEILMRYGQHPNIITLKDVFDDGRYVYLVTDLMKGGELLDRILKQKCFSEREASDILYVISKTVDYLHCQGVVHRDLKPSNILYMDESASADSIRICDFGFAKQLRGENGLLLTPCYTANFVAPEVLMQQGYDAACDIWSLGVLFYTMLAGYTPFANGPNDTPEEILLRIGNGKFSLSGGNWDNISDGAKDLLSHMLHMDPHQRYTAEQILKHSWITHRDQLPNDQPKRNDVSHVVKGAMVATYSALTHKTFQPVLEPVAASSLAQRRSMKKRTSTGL

Ribosomal protein S6 kinase alpha-1 (Homo sapiens), sequence (Q15418 whole entry): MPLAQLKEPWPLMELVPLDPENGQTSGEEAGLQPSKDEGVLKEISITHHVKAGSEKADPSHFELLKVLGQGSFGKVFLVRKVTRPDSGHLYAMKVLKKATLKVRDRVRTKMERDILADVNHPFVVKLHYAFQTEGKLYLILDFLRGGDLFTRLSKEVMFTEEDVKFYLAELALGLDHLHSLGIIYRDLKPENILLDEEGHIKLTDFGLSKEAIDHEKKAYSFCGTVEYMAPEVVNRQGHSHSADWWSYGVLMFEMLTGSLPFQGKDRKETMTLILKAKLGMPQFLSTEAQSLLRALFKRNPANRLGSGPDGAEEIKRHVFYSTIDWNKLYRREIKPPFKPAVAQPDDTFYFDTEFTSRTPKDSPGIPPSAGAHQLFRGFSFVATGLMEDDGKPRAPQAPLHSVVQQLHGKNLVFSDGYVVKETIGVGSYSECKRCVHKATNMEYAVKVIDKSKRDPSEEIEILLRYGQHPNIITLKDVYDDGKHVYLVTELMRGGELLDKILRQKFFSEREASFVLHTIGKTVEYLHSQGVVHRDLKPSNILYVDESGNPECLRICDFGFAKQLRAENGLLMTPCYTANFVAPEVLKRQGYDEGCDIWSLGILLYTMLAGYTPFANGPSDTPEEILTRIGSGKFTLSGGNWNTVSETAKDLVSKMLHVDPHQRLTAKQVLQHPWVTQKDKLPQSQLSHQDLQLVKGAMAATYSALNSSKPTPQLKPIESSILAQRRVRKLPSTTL
Rho-associated protein kinase 1 (Homo sapiens), sequence (Q13464 2-1354 limits assumed): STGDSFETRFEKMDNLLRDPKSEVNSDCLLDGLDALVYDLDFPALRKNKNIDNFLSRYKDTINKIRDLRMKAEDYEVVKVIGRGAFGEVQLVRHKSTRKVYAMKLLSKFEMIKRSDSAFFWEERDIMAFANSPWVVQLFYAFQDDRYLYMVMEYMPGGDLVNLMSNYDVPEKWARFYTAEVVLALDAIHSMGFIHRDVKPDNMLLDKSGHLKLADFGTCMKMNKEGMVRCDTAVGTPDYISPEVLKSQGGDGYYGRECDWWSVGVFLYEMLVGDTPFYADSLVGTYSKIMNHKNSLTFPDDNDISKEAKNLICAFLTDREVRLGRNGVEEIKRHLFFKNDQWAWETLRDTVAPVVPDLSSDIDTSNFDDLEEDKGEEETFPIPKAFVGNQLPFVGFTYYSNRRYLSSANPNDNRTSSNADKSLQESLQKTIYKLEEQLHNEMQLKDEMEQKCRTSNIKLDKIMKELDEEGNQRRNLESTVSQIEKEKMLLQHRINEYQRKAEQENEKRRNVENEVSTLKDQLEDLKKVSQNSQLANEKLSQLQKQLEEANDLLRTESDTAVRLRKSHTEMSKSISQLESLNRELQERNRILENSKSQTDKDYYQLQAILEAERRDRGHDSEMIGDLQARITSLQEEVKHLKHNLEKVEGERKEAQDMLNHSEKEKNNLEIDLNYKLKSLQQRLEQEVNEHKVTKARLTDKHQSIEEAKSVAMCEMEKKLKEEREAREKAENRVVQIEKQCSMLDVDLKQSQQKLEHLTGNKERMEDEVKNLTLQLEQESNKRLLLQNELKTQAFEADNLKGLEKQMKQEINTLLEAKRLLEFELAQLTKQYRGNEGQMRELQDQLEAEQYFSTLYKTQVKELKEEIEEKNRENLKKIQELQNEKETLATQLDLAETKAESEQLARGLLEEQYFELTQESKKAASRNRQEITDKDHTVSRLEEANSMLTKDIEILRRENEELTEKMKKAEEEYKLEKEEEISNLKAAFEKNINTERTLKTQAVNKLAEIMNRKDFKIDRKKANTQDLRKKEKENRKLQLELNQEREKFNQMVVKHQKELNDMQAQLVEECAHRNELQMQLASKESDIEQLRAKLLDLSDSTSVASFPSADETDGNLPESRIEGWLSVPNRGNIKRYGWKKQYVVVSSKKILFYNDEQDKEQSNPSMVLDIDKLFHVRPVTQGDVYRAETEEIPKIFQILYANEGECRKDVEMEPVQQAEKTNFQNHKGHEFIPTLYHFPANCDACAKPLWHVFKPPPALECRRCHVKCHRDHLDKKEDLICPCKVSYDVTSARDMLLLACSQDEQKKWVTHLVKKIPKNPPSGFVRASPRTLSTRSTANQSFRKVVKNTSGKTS
Ribosomal protein S6 kinase alpha-2 (Homo sapiens), sequence (Q15349 whole entry): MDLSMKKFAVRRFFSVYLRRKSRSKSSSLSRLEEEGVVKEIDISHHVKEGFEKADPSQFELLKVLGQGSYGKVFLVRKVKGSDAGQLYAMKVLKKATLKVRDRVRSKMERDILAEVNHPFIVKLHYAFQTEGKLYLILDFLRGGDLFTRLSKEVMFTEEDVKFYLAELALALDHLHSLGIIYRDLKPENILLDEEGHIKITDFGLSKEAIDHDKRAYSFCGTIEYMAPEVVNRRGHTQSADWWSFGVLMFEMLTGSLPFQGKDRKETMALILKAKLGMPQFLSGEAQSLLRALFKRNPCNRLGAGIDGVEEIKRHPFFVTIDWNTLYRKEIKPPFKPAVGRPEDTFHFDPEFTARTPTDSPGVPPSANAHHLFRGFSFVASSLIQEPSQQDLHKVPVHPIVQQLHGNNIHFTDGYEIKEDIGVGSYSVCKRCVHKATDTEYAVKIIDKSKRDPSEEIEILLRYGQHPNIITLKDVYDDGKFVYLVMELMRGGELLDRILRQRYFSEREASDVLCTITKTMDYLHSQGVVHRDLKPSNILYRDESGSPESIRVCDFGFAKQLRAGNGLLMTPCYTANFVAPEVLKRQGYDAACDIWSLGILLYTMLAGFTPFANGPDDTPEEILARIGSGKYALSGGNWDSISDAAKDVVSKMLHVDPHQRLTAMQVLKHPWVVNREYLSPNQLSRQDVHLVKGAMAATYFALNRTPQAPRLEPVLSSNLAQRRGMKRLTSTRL
Ribosomal protein S6 kinase alpha-3 (Homo sapiens), sequence (P51812 whole entry): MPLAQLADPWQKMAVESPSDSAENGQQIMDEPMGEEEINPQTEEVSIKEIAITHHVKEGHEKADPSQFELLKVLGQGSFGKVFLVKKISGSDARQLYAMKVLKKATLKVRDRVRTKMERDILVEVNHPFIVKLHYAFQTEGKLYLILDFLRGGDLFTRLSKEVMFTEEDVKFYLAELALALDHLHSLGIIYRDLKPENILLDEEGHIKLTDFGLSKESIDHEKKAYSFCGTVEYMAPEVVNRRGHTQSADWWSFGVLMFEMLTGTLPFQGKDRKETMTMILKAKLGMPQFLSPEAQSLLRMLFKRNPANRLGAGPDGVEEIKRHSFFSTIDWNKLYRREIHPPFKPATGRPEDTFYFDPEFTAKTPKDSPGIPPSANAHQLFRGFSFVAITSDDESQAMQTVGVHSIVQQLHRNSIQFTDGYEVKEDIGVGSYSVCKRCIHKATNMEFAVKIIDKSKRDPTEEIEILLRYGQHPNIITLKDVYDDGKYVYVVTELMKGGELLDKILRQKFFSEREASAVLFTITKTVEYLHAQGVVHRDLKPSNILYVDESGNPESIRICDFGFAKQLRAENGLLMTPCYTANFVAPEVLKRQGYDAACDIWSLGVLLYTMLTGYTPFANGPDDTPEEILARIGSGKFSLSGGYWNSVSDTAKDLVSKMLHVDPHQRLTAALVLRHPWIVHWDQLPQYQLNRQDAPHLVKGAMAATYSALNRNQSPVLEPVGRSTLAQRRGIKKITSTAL

Compound | inhibition [1] | inhibition [2] | inhibition [3] | inhibition [4] | inhibition [5] | inhibition [6] | inhibition [7] | inhibition [8] | inhibition [9] | inhibition [10]
C[C@@H](Oc1cc(-n2cnc3ccc(OC[C@@H](O)CO)cc32)sc1C(N)=O)c1ccccc1Cl | 1.42% | -0.36% | 0.84% | 0.36% | 3.32% | 1.35% | 5.89% | -0.54% | 3.27% | -0.4%
NS(=O)(=O)c1ccc(NC=C2C(=O)Nc3ccc4ncsc4c32)cc1 | 55.1% | 27.4% | 69.4% | 15.1% | 53.4% | 17.7% | 57.1% | 34.3% | 80.5% | 29.3%
CN(C)CCCn1c(-c2nonc2N)nc2cnccc21 | 32.8% | 11.6% | 45.3% | 2.28% | 11.8% | 1.45% | 6.61% | 4.55% | 16.4% | 1.79%
COc1cc(/C=N/Nc2ncnc3c2cnn3C(C)C)ccc1O | 4.3% | 0.86% | 2.83% | 10.4% | 1.08% | 0.95% | 1.27% | 1.98% | 2.99% | 1.4%
CCn1c(-c2nonc2N)nc2c(C#CC(C)(C)O)nc(OCCNC)cc21 | 4.86% | 3.51% | 5.7% | 0.22% | 4.86% | 1.84% | 5.57% | 3.02% | 7.49% | 0.98%
CC(C)c1ccc(Nc2nccc(-c3cnn4ncccc34)n2)cc1 | 10.9% | 5.29% | 24.7% | 0.96% | 3.69% | -0.01% | 2.08% | 0.12% | 2.76% | -0.42%
OCc1ccc(-c2nc(-c3ccccn3)c(-c3ccc4c(c3)OCO4)[nH]2)cc1 | 2.25% | 3.74% | 1.44% | 1.38% | 0.67% | 0.79% | 0.24% | 2.72% | 3.66% | 1.53%
NC(=O)c1sc(-n2cnc3ccccc32)cc1OCc1ccccc1Br | 3.15% | 2.13% | 3.77% | 1.32% | 3.02% | 1.56% | 2.97% | 3.5% | 4.96% | 2.09%
COc1cc2ncnc(Nc3ccc4c(cnn4Cc4ccccc4)c3)c2cc1OC | 6.38% | 2.52% | 7.05% | 0.76% | 2.15% | 0.6% | 2.23% | 2.97% | 3.65% | 1.46%
N#Cc1c(NC(=O)c2ccccc2F)sc2c1CCCC2 | 0.92% | -0.61% | 0.55% | 0.59% | 1.03% | 0.77% | 2.33% | -0.49% | 0.67% | -0.24%
CCCN1CCCC(c2ccc(Nc3nc(Nc4cc(F)ccc4C(N)=O)c4cc[nH]c4n3)c(OC)c2)C1 (stereo not given) | 67.7% | 27.2% | 71.3% | 35.1% | 72.5% | 22.6% | 40.2% | 9.15% | 38% | 19.7%
Nc1ccc(C#Cc2cncnc2Nc2ccc(OCc3cccc(F)c3)c(Cl)c2)cc1 | 2.72% | 1.93% | 1.92% | 1.19% | 1.59% | 0.98% | 1.75% | 1.56% | 3.21% | 0.9%
CN1CCN(C(=O)c2ccc(NC(=O)Nc3ccc(N(C)c4ccnc(Nc5ccc(CS(C)(=O)=O)cc5)n4)cc3)cc2)CC1 | 18.7% | 11.3% | 52% | 0.85% | 2.5% | 0.47% | 2.98% | 2.14% | 4.07% | 2.06%
CN(C)C(=O)O[C@@H]1CN[C@@H](C#Cc2cc3ncnc(Nc4ccc(OCc5cccc(F)c5)c(Cl)c4)c3s2)C1 | 1.13% | -1.58% | -0.74% | 0.43% | 0.71% | 0.2% | 1.13% | 0.12% | 2.54% | 0.51%
COC(=O)Nc1nc2cc(Oc3ccc(NC(=O)Nc4cccc(Br)c4)cc3)ccc2[nH]1 | 7.16% | 3.44% | 6.83% | 1.44% | 1.53% | 1.69% | 0.56% | 1.65% | 2.4% | 1.97%
O=C1Nc2ccc(-c3cccnc3)cc2C1=Cc1cc(Br)c(O)c(Br)c1 | 4.77% | 2.87% | 7.43% | 2.15% | 2.73% | 0.76% | -1.29% | 1.03% | 3.66% | 1.69%
COc1ccc2ncnc(Nc3ccc(OCc4ccccc4)cc3)c2c1 | -0.47% | 1.37% | 1.27% | 0.33% | 0.98% | 1.83% | 1.15% | 0.9% | 0.99% | 1.03%

Compound | inhibition [1] | inhibition [2] | inhibition [3] | inhibition [4] | inhibition [5] | inhibition [6] | inhibition [7] | inhibition [8] | inhibition [9] | inhibition [10]
NS(=O)(=O)c1ccc(-c2cc3ccncc3cc2OCc2ccccc2)cc1 | 4.04% | 2.48% | 6.37% | 1.11% | 3.06% | -0.24% | 0.92% | 0.22% | 2.19% | -0.43%
Cc1cc(O)cc(C)c1/C=C/c1cncc(C(=O)N(C)C)c1 | 1.38% | 1.81% | 3.8% | 1.88% | 3.54% | 1.25% | 2.65% | 0.28% | 2.22% | 1.12%
COc1cccc(-n2nc(C)c3c(N/N=C(\C)c4ccncc4)ncnc32)c1 | -1.87% | -0.57% | -1.33% | -1.25% | -0.11% | 0.34% | 1.55% | 1.45% | 0.23% | -0.47%
CS(=O)(=O)CCNCc1nc(-c2ccc3ncnc(Nc4ccc(OCc5cccc(C(F)(F)F)c5)cc4)c3c2)cs1 | -0.55% | 0.87% | 1.92% | -1.01% | 0.29% | 1.21% | 1.84% | 1.45% | 2.09% | 0.32%
O=C(Nc1ccc(Oc2ccc3[nH]c(NC(=O)c4ccco4)nc3c2)cc1)Nc1cc(C(F)(F)F)ccc1F | 26.5% | 4.21% | 31.3% | 1.39% | 10.2% | 1.5% | 6.22% | 5.27% | 35.7% | 0.96%
NS(=O)(=O)c1cccc(-c2cc3ccncc3cc2OCc2ccccc2)c1 | 2.75% | 2.25% | 2.26% | 1.02% | 2.9% | 0.82% | 2.13% | 2.81% | 2.38% | 2.55%
CS(=O)(=O)Nc1cccc(-c2ccc3c(NC(=O)C4CC4)n[nH]c3c2)c1 | 0.09% | 0.82% | -0.9% | -0.15% | -0.83% | 1.31% | 1.41% | 1.1% | 2.19% | 1.24%
Cc1ccc(C(=O)NC2CC2)cc1-c1ccc2[nH]ncc2c1 | 6.16% | 0.52% | 16.1% | 1.16% | 1.93% | 2.94% | 4.97% | -0.94% | 0.23% | -0.73%
Nc1nccc(-c2c(-c3ccc(F)cc3)ncn2CCCN2CCOCC2)n1 | 3.31% | 4.99% | 5.24% | 2.16% | 4.6% | 1.92% | 2.6% | 3.04% | 2.27% | 2.26%
COc1cc(Nc2nccc(-c3cnn4ncccc34)n2)cc(OC)c1 | 8.16% | 2.33% | 15% | 1.35% | 3.27% | 1.72% | 4.75% | 1.42% | 5.35% | 0.97%
CCS(=O)(=O)c1ccc(OC)c(Nc2ncc(-c3cccc(OC)c3)o2)c1 | 2.35% | 0.89% | 1.18% | 0.6% | 4.04% | -0.45% | 0.81% | 1.33% | 4.86% | -0.11%
ON=C1CCc2cc(-c3nc(C4CCNCC4)[nH]c3-c3ccncc3)ccc21 | 0.82% | -1.08% | -0.29% | -1.46% | -1.99% | -1% | -0.39% | 0.31% | 1.01% | 0.13%
CN(C)c1cc2c(Nc3ccc4c(cnn4Cc4ccccc4)c3)ncnc2cn1 | 2.38% | 2.57% | 3.89% | 0.98% | 3.04% | 1.41% | 2.13% | 1.63% | 3.42% | 0.97%
COc1cccc(-n2ncc3c(N/N=C/c4ccc(C)cc4)ncnc32)c1 | 4.15% | 3.08% | 5.34% | 2.5% | 6.59% | 0.75% | 5.14% | 3.75% | 4.8% | 0.68%
CN(c1ccc(NC(=O)Nc2ccc(OC(F)(F)F)cc2)cc1)c1ccnc(Nc2cccc(S(N)(=O)=O)c2)n1 | 1.61% | -0.23% | 3.48% | 0.06% | 0.25% | -0.29% | -0.29% | 1.62% | 2.2% | -0.26%
FC(F)(F)c1ccc(-c2nn3ncccc3c2-c2ccnc(Nc3ccc4c(c3)OCCO4)n2)cc1 | 2.51% | 4.66% | 8.18% | 1.49% | 3.18% | 2.19% | 5.4% | -0.87% | 0.6% | -0.08%
Cc1nc(-c2ccccc2)n2nc(NCCCN3CCOCC3)ncc12 | 0.26% | 2.1% | 0.91% | 1.44% | 5.36% | 2.6% | 7.74% | 3.24% | 7.6% | 2.39%
